# Assay results taken from PubChem BioAssay (NCI).
# This is part of a sample that, as a whole, favours compounds with a hit. Of some 83,000 tested, about 20% had one in any assay.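 Cells were grown in 96-well plates and exposed to the test compound at a single concentration for 48 hours; results are reported as percent growth, with values below 10 considered active.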 A number with no mark means an inactive call. Calls of active or inactive are those of the source.
# System: T-47D breast
# Experiment: NCI-60 one-dose screen, 48 h (100 = growth as untreated, 0 = no growth, -100 = all killed)
# Details: 10 µM unless noted
row,SMILES,growth
1,Cc1ccc(NC(=O)c2ccc(CN3CCN(C)CC3)c(C(F)(F)F)c2)cc1Oc1ccc(-c2[nH]nc3ncnc(N)c23)cc1,101%
2,COc1ccc([C@H]2c3[nH]c4ccccc4c3C[C@@H]3C(=O)N(C4CCN(Cc5ccccc5)CC4)CC(=O)N23)c(OC)c1,82.8%
3,IP(CCCSc1n(Cc2ccc3ccccc3c2)c(-c2ccccc2)c(-c2ccccc2)[n+]1Cc1ccc2ccccc2c1)(c1ccccc1)(c1ccccc1)c1ccccc1,2.62% (active)
4,O=C1NC(=O)c2c1c1c3ccccc3ccc1c1[nH]c3ccccc3c21,11.8%
5,COc1cc(/C=N/n2cnc3oc(-c4ccccc4)cc3c2=N)cc(CN2CCN(C)CC2)c1O,99.4%
6,COC1=C(c2ccccc2)C(=O)C(OC)=C(c2ccccc2)C1=O,60.9%
7,Cc1ccc(-c2csc(N/N=C/c3nc4ccccc4n3C3CC3)n2)cc1,-50.9% (active)
8,CC(C)=CCc1c(O)c(CC=C(C)C)c2c(c1O)C(=O)C1=C[C@@H]3C[C@H]4C(C)(C)O[C@@](C/C=C(\C)C(=O)O)(C3=O)[C@@]14O2,1.27% (active)
9,CN1CCN(c2nc(-c3csc(-c4ccncc4)n3)cc3ccccc23)CC1,55.9%
10,CN1C(=O)N(C)C2C1NN=c1s/c(=C\c3ccccn3)c(=O)n12 (configuration not stated),108%
11,CC(C)SC1=NC(=C(C(=N1)NC2=ClC=CC=C2)C#N)C3=CC=CC=C3,55%
12,CC(=O)NC(C)(C)C(=O)N[C@@H](C)C(=O)NC(C)(C)C(=O)N[C@@H](C)C(=O)NC(C)(C)C(=O)N[C@@H](C)C(=O)N[C@@H](CCC(N)=O)C(=O)NC(C)(C)C(=O)N[C@H](C(=O)NC(C)(C)C(=O)NCC(=O)N[C@@H](CC(C)C)C(=O)NC(C)(C)C(=O)N1CCC[C@H]1C(=O)N[C@H](C(=O)NC(C)(C)C(=O)NC(C)(C)C(=O)N[C@@H](CCC(N)=O)C(=O)N[C@@H](CCC(N)=O)C(=O)N[C@H](CO)CC1CCCCC1)C(C)C)C(C)C,25% [5 µM]
13,Clc1ccc(-c2csc(N/N=C/c3nc4ccccc4n3C3CC3)n2)cc1,111%
14,O=C(NCCCNc1cc(-c2cn(-c3ccccc3)nc2-c2cccc(O)c2)ccn1)Nc1cc(C(F)(F)F)cc(C(F)(F)F)c1,77.5%
15,COc1ccc(-c2ccc3c4c(cccc24)C(=O)N(N2C(=O)c4cccc5cccc(c45)C2=O)C3=O)cc1,98%
16,Cc1cc(C(=O)Nc2ccc(SC#N)cc2)c(C)o1,84.1%
17,Oc1ccc(CSc2nnc(-c3cnccn3)o2)c2cccnc12,18.5%
18,O=C(O)c1ccc(-n2cc(CNc3ccc(Cl)cc3)c(-c3ccc(F)cc3)n2)cc1,91.4%
19,Cc1cn(-c2cc(NC(=O)c3cncc(C#Cc4cnc5ccc(OCCCS(C)(=O)=O)nn45)c3)cc(C(F)(F)F)c2)cn1,30.5%
20,N/C(=N\OC(=O)CSc1nc2ccccc2s1)c1ccc2ccccc2c1,97.7%
21,Nc1nc(-c2cccc([N+](=O)[O-])c2)c(N=Nc2cccc(Cl)c2)s1,13.6%
22,CC[C@@](C)(NC(=O)C(C)(C)NC(=O)[C@@H](NC(=O)[C@@H]1CCCN1C(=O)C(C)(C)NC(=O)[C@H](CC(C)C)NC(=O)CNC(=O)C(C)(C)NC(=O)[C@@H](NC(=O)C(C)(C)NC(=O)[C@H](CCC(N)=O)NC(=O)[C@H](C)NC(=O)C(C)(C)NC(=O)[C@H](C)NC(=O)C(C)(C)NC(=O)[C@@H]1CCCN1C(=O)C(C)(C)NC(C)=O)C(C)C)C(C)C)C(=O)N[C@@H](CCC(N)=O)C(=O)N[C@@H](CCC(N)=O)C(=O)N[C@H](CO)Cc1ccccc1,0.666% [4.25 µM] (active)
23,COc1ccc(-c2nn(-c3ccccc3)cc2/C=C/C(=O)c2ccc(NC(=O)CCCCCCC(=O)NO)cc2)cc1,103%
24,Nc1ccc(-c2nnc(SCc3ccc(O)c4ncccc34)o2)cc1,-19.7% (active)
25,O=C1Nc2ccc(Cl)cc2/C1=C/c1ccc(OCc2ccc(Br)cc2F)cc1,106%
26,C=C1C(=O)O[C@@H]2/C=C(/C)C3=CC(=O)[C@@](C)(C[C@H](OC(=O)/C(C)=C\C)[C@@H]12)O3,-17.4% (active)
27,O=C(CCCCCCN1CC(=O)N2[C@@H](c3cccc(Cl)c3)c3[nH]c4ccccc4c3C[C@H]2C1=O)NO,19.6%
